Records with an inconclusive call do not appear. Where a call stands in place of a potency, no number is given. Active and inactive are the calls of the source. The call rests on the fitted dose curve; in most records, active means well fitted inhibition curve with a large enough effect; inconclusive means small, poorly fitted or top-dose-only effect; inactive means flat fitted curve, though single readings scatter.
Potency means the concentration at half of the fitted maximal effect.

For one test, the system named is MCC-26. The experiment in a line: qHTS assay to identify novel small-molecules to repurpose for Merkel cell carcinoma treatment (AID 1296009). Further: nearly all actives have a fitted effect of over 60% in size. Conditions: MCC and control cell lines, CellTiter-Glo viability, 72 h; series mostly up to 46 µM. In a few lines:
(§1)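 Cells were treated for 72 hr at 37 degree celsius with compounds in 8- or 11-point dose response. Viability was read by CellTiter-Glo luminescence, normalized to no-cell (cytotoxicity) and DMSO controls.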
With `C#Cc1ccc(-c2ccccc2F)cc1`, the Potency result is “inactive”.

`Cn1c(=O)c2c(ncn2CC(=O)O)n(C)c1=O`: the Potency entry is “inactive”.

Take `CC(=O)N1CCN(c2ccc(O)cc2)CC1`: the Potency result is “inactive”.

Take `Cc1cc(=O)oc2cc(O[C@@H]3SC[C@@H](O)[C@H](O)[C@H]3O)ccc12`: the Potency entry was “inactive”.

Turning to `CC(=O)N(CC(O)CO)c1c(I)c(C(=O)NCCO)c(I)c(C(=O)NCC(O)CO)c1I` (stereo not drawn), the Potency entry was “inactive”.

For the molecule `O=C(OCC(COC(=O)c1cccnc1)(COC(=O)c1cccnc1)COC(=O)c1cccnc1)c1cccnc1`, the Potency entry is “inactive”.

With `CN(C)CCN(Cc1ccsc1)c1ccccn1`, the Potency result is “inactive”.

Consider `C#CC(C)(CC)OC(=O)c1ccccc1C(=O)O` (stereo not drawn), for which the Potency entry was “inactive”.

In the case of `COC(=O)c1cc(Cl)c(NC(C)=O)cc1OC`, the Potency entry is “inactive”.

Take `CCOC(=O)CN1CCCC1=O`: the Potency entry is “inactive”.

For `COc1ccccc1OCC1CNC(=O)O1` (stereo not drawn), the Potency result was “inactive”.

With `C[C@]12CCC(=O)C=C1CC[C@@H]1[C@@H]2[C@@H](O)C[C@@]2(C)[C@H]1CC[C@]2(O)C(=O)COC(=O)CCC(=O)O`, the Potency entry was “inactive”.

On to `OCCOCCN1CCN(C(c2ccccc2)c2ccc(Cl)cc2)CC1` (stereo not drawn), for which the Potency entry was “inactive”.

On to `CCCCOC(=O)CCCCCCCCC(=O)OCCCC`, for which the Potency result is “inactive”.

On to `CCCCCC1Nc2cc(C(F)(F)F)c(S(N)(=O)=O)cc2S(=O)(=O)N1` (stereo not drawn), for which the Potency result is “inactive”.

As for `CN1CCC(=C2c3ccccc3CCc3cccnc32)CC1`, the Potency result is “inactive”.

As to `CSCC[C@H](NC(=O)[C@H](Cc1c[nH]c2ccccc12)NC(=O)CCNC(=O)OC(C)(C)C)C(=O)N[C@@H](CC(=O)O)C(=O)N[C@@H](Cc1ccccc1)C(N)=O`, the Potency result was “inactive”.

On to `CCCc1c2oc(C(=O)O)cc(=O)c2cc2c(=O)cc(C(=O)O)n(CC)c12`, for which the Potency result was “inactive”.

Consider `CCC(=O)Oc1ccc2c(c1)CC[C@@H]1[C@@H]2CC[C@@]2(C)[C@H]1C[C@@H](OC(=O)CC)[C@@H]2OC(=O)CC`, for which the Potency result was “inactive”.

`CCC(CN)=C(c1ccccc1)c1ccccc1`: the Potency entry is “inactive”.

For the molecule `COc1ccc2nc(SCc3ncc(C)c(OC)c3C)[nH]c2c1`, the Potency result is “inactive”.

As to `N#CC1(c2ccc(F)cc2)CCC(=O)CC1`, the Potency entry is “inactive”.

For the molecule `Cc1cc(CCCOc2c(C)cc(-c3noc(C(F)(F)F)n3)cc2C)on1`, the Potency entry is “inactive”.

For `NS(=O)(=O)c1cc(C(=O)NN2C[C@H]3[C@H]4CCC(C4)[C@H]3C2)ccc1Cl`, the Potency result was “inactive”.

For the molecule `O=C(CCCl)NCc1ccccc1`, the Potency result is “inactive”.

As for `CCCCC(O)/C=C(C)/C=C/C=C/C(=O)N1CCCC1=O` (stereo not drawn), the Potency entry was “inactive”.

Regarding `CC(C)(C)NCC(O)COc1ccccc1OCC1CCCO1` (stereo not drawn), the Potency entry was “inactive”.

For the molecule `Clc1ccc2c(c1)Nc1ccccc1S2`, the Potency result was “inactive”.

With `O=c1[nH]c2ccccc2c(=O)n1CCCl`, the Potency result was “inactive”.

On to `CCNC(=O)NCCCOc1cccc(CN2CCCCC2)c1`, for which the Potency result was “inactive”.

`O=C1CC2(CCCC2)CC(=O)N1`: the Potency result was “inactive”.

Regarding `CCCc1ncc(C(=O)O)s1`, the Potency result is “inactive”.

As for `CCOC(=O)c1ccc(NC(=O)CN2CCCCC2)cc1`, the Potency result was “inactive”.

With `CCCCN(CCCC)C(C(N)=O)c1ccc(OC)cc1` (stereo not drawn), the Potency result is “inactive”.

With `Cc1coc2ccccc2c1=O`, the Potency result is “inactive”.

Take `COC(=O)c1cc(S(N)(=O)=O)ccc1OC`: the Potency entry is “inactive”.

Take `CC(=O)Nc1ccc(S(=O)(=O)Nc2cc(C)on2)cc1`: the Potency entry is “inactive”.

Take `CCn1ccc(NS(=O)(=O)c2ccc(N)cc2)nc1=O`: the Potency result was “inactive”.

Consider `OCCCc1ccccc1`, for which the Potency entry was “inactive”.

In another test the test system is MKL-1. Described as above. The note with it: MCC and control cell lines, CellTiter-Glo viability, 72 h; series mostly up to 46 µM. The gist of the method:
as §1
(In general: ATP-based viability assays read luminescence as a measure of living cells.)
`C#Cc1ccc(-c2ccccc2F)cc1`: the Potency result was “inactive”.

In the case of `Cn1c(=O)c2c(ncn2CC(=O)O)n(C)c1=O`, the Potency result is “inactive”.

For `CC(=O)N1CCN(c2ccc(O)cc2)CC1`, the Potency was 8.41 µM (active).

With `Cc1cc(=O)oc2cc(O[C@@H]3SC[C@@H](O)[C@H](O)[C@H]3O)ccc12`, the Potency entry was “inactive”.

For the molecule `CC(=O)N(CC(O)CO)c1c(I)c(C(=O)NCCO)c(I)c(C(=O)NCC(O)CO)c1I` (stereo not drawn), the Potency result is “inactive”.

With `O=C(OCC(COC(=O)c1cccnc1)(COC(=O)c1cccnc1)COC(=O)c1cccnc1)c1cccnc1`, the Potency entry was “inactive”.

For the molecule `CN(C)CCN(Cc1ccsc1)c1ccccn1`, the Potency result was “inactive”.

On to `C#CC(C)(CC)OC(=O)c1ccccc1C(=O)O` (stereo not drawn), for which the Potency entry is “inactive”.

As to `COC(=O)c1cc(Cl)c(NC(C)=O)cc1OC`, the Potency entry was “inactive”.

With `CCOC(=O)CN1CCCC1=O`, the Potency result was “inactive”.

For `COc1ccccc1OCC1CNC(=O)O1` (stereo not drawn), the Potency result is “inactive”.

Consider `C[C@]12CCC(=O)C=C1CC[C@@H]1[C@@H]2[C@@H](O)C[C@@]2(C)[C@H]1CC[C@]2(O)C(=O)COC(=O)CCC(=O)O`, for which the Potency result is “inactive”.

Regarding `OCCOCCN1CCN(C(c2ccccc2)c2ccc(Cl)cc2)CC1` (stereo not drawn), the Potency entry was “inactive”.

Consider `CCCCOC(=O)CCCCCCCCC(=O)OCCCC`, for which the Potency entry was “inactive”.

Turning to `CCCCCC1Nc2cc(C(F)(F)F)c(S(N)(=O)=O)cc2S(=O)(=O)N1` (stereo not drawn), the Potency result is “inactive”.

With `CN1CCC(=C2c3ccccc3CCc3cccnc32)CC1`, the Potency entry is “inactive”.

As to `CSCC[C@H](NC(=O)[C@H](Cc1c[nH]c2ccccc12)NC(=O)CCNC(=O)OC(C)(C)C)C(=O)N[C@@H](CC(=O)O)C(=O)N[C@@H](Cc1ccccc1)C(N)=O`, the Potency entry is “inactive”.

Turning to `CCCc1c2oc(C(=O)O)cc(=O)c2cc2c(=O)cc(C(=O)O)n(CC)c12`, the Potency result was “inactive”.

As to `CCC(=O)Oc1ccc2c(c1)CC[C@@H]1[C@@H]2CC[C@@]2(C)[C@H]1C[C@@H](OC(=O)CC)[C@@H]2OC(=O)CC`, the Potency result is “inactive”.

As for `CCC(CN)=C(c1ccccc1)c1ccccc1`, the Potency entry was “inactive”.

For the molecule `COc1ccc2nc(SCc3ncc(C)c(OC)c3C)[nH]c2c1`, the Potency entry was “inactive”.

On to `N#CC1(c2ccc(F)cc2)CCC(=O)CC1`, for which the Potency entry was “inactive”.

Take `Cc1cc(CCCOc2c(C)cc(-c3noc(C(F)(F)F)n3)cc2C)on1`: the Potency entry is “inactive”.

`NS(=O)(=O)c1cc(C(=O)NN2C[C@H]3[C@H]4CCC(C4)[C@H]3C2)ccc1Cl`: the Potency result was “inactive”.

For `O=C(CCCl)NCc1ccccc1`, the Potency entry is “inactive”.

Take `CCCCC(O)/C=C(C)/C=C/C=C/C(=O)N1CCCC1=O` (stereo not drawn): the Potency result is “inactive”.

Turning to `CC(C)(C)NCC(O)COc1ccccc1OCC1CCCO1` (stereo not drawn), the Potency result is “inactive”.

For `Clc1ccc2c(c1)Nc1ccccc1S2`, the Potency entry was “inactive”.

For the molecule `O=c1[nH]c2ccccc2c(=O)n1CCCl`, the Potency result is “inactive”.

As for `CCNC(=O)NCCCOc1cccc(CN2CCCCC2)c1`, the Potency result was “inactive”.

In the case of `O=C1CC2(CCCC2)CC(=O)N1`, the Potency entry was “inactive”.

In the case of `CCCc1ncc(C(=O)O)s1`, the Potency result is “inactive”.

`CCOC(=O)c1ccc(NC(=O)CN2CCCCC2)cc1`: the Potency entry was “inactive”.

In the case of `CCCCN(CCCC)C(C(N)=O)c1ccc(OC)cc1` (stereo not drawn), the Potency result was “inactive”.

As to `Cc1coc2ccccc2c1=O`, the Potency entry was “inactive”.

Regarding `COC(=O)c1cc(S(N)(=O)=O)ccc1OC`, the Potency entry was “inactive”.

As to `CC(=O)Nc1ccc(S(=O)(=O)Nc2cc(C)on2)cc1`, the Potency entry is “inactive”.

Consider `CCn1ccc(NS(=O)(=O)c2ccc(N)cc2)nc1=O`, for which the Potency entry was “inactive”.

On to `OCCCc1ccccc1`, for which the Potency entry is “inactive”.
